BaF3 parental: counter-screen for JAK2V617F inhibitors: parental Ba/F3 viability inhibitors; CellTiter-Glo ATP luminescence; inhibition, % at 5.6 µM; 220,000 tested, 1.1% active;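 active = inhibition above a per-campaign cutoff, the mean inhibition of all tested compounds plus 3 SD, cut at about 27% in these data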
Ba/F3 V617F tox: lowers viability of Ba/F3 cells expressing EpoR and JAK2V617F | 220,000 tested, 1.1% active | inhibition, % at 5.6 µM | AID 1446 | ATP luminescence;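 active = inhibition above the campaign mean plus 3 SD over all tested compounds, cut at about 24% in these data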;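 note: cytokine-independent growth of Ba/F3 cells driven by EpoR plus mutant JAK2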
IEC-6 cytotox: IEC-6 cytotoxicity, counter-screen for KLF5 inhibitors | luminescence viability | inhibition, % at 5 µM | 290,000 tested, 0.78% active; in the data active = inhibition above about 22%
APP 5UTR inh: APP translation inhibition; SH-SY5Y APP 5'UTR-luciferase reporter, luminescence; inhibition, % at 2 µM; 190,000 tested, 0.82% active;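 active = inhibition above a set limit, derived from the sample mean plus 3 SD, cut at about 45% in these data; inconclusive = one replicate passes the limit while the other fails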
aSyn UTR inh: 5' untranslated region of α-synuclein, MLPCN primary screen. alpha-synuclein 5'UTR reporter, inhibitor activity. inhibition, % (tested at 7.5 µM). 300,000 tested, 0.82% active; in the data active = inhibition above about 60%; inconclusive = no clear call, values can overlap the other calls;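 note: H4 neuroglioblastoma cells stably carrying SNCA 5'UTR luciferase fusion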
KLF5 inhibitor: kruppel-like factor 5 inhibition; DLD-1 KLF5 promoter-luciferase reporter, luminescence; inhibition, % at 5 µM; 290,000 tested, 0.23% active;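 active = inhibition above a per-plate limit of that plate's mean compound inhibition plus 3 SD, cut at about 60% in these data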;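 note: higher means less KLF5 promoter-driven luciferase light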
Numbers stand for hits; . = inactive; ? = inconclusive; / = no result shown. Shown are actives, neighbours in structure and some others; about 2.2% of the full set was active somewhere.

SMILES | BaF3 parental | Ba/F3 V617F tox | IEC-6 cytotox | APP 5UTR inh | aSyn UTR inh | KLF5 inhibitor
O=C(Nc1ccc(N2CCN(C(=O)c3cccs3)CC2)cc1)c1ccco1 | / | / | . | / | . | .
CCN(CC)CCCNC(=S)N1CCN(c2nc(-c3ccc(F)cc3)cs2)CC1 | / | / | . | / | 133 | .
Cc1ccc(CCNc2ccc3ccccc3c2)cn1 | . | . | . | . | . | .
CCOC(=O)C1C(=O)NC(N2CCOCC2)=NC1C(C)C (configuration not stated) | . | . | . | . | . | .
O=C1NC(=Nc2ccc(O)cc2)S/C1=C\C=C\c1ccco1 | 61 | 75 | . | / | . | .
CCC1(C)NC(C(=O)O)Cc2c1[nH]c1ccccc21 (configuration not stated) | / | / | . | / | . | .
Cc1ccc(Cc2cnc(NC(=O)c3cccs3)s2)cc1 | . | . | . | . | . | .
Cc1cc2ccccn2c1C(=O)c1cc([N+](=O)[O-])cc([N+](=O)[O-])c1 | . | . | . | . | . | .
Cc1ccc(NC(=O)O/N=C/c2c(C)nn(C(C)(C)C)c2C)cc1Cl | . | . | . | / | 77 | .
S=c1[nH]nc(Cn2nnc3ccccc32)n1-c1ccccc1 | . | . | . | . | . | .
CN(C(=O)COC(=O)c1c2c(nc3ccccc13)/C(=C/c1cccc([N+](=O)[O-])c1)CCC2)C1CCS(=O)(=O)C1 (configuration not stated) | . | . | . | . | 72 | .
CCOc1ccc(C(=O)Nc2cccc3cccnc23)cc1 | / | / | . | / | . | .
O=C(NNC(=O)c1cc(C(F)(F)F)cc(C(F)(F)F)c1)c1ccc(Cl)cc1 | 62 | . | . | / | . | .
CCCCOc1ccc(NC(=O)C(=O)NCCCn2ccnc2)cc1 | . | . | . | . | 66 | .
Cc1cccc(NC(=O)NNC(=O)c2ccc3ccccc3c2O)c1 | / | / | . | / | . | .
CCC1(c2ccc(F)cc2)NC(=O)N(CC(=O)N2c3ccccc3NC(=O)C2(C)C)C1=O (configuration not stated) | / | / | / | / | . | /
O=C(NCCC1=CCCCC1)C1CCC(CNc2nc(=S)[nH]c3ccccc23)CC1 (configuration not stated) | . | . | . | . | 99 | .
O=C(c1ccc(Cl)cc1)C(CN1CCCC1)c1ccccc1 (configuration not stated) | / | / | . | / | . | .
O=C(c1ccc(F)cc1)C(CN1CCOCC1)c1ccccc1 (configuration not stated) | . | . | . | 95 | . | .
O=C(NCc1ccco1)c1cc([N+](=O)[O-])ccc1N1CCCCC1 | . | . | . | . | . | .
O=C(/C=C/c1ccc(F)cc1)NC(=S)NNC(=O)c1cnccn1 | . | . | . | / | 95 | .
COc1ccc(CNC(=O)C2Cc3ccccc3CN2C(=O)c2ccco2)cc1 (configuration not stated) | . | . | . | . | . | .
c1ccc2c(c1)ccc1ncccc12 | . | . | . | . | . | .
Cc1c(CC(=O)NCCC(=O)O)c(=O)oc2cc3oc4c(c3cc12)CCCC4 | / | / | . | / | . | .
Nc1ccccc1-c1nc2ccccc2c(=O)o1 | / | / | . | / | . | .
SMILES | BaF3 parental | Ba/F3 V617F tox | IEC-6 cytotox | APP 5UTR inh | aSyn UTR inh | KLF5 inhibitor
O=C(O)COCC(=O)NCc1csc2ccccc12 | . | . | . | / | . | .
Cc1csc(NC(=O)CCNS(=O)(=O)c2ccc3c(c2)c(=O)n(C)c(=O)n3C)n1 | 94 | . | . | . | . | .
CCCCOc1ccccc1C1CC(=O)NC2=C1C(=O)CCC2 (configuration not stated) | 83 | 82 | 84 | 88 | 94 | .
Cc1cc(NO)c(C(C)C)cc1N=O | 45 | 51 | . | . | . | .
Cc1c(Cl)sn(-c2ccc(Cl)cc2)c1=O | . | . | . | 92 | / | .
Cc1cc(C(=O)CN2C(=O)c3ccccc3S2(=O)=O)c(C)n1-c1ccccc1 | . | . | . | . | 120 | .
COc1cccc(C2c3[nH]c4ccccc4c3C[C@H]3C(=O)N(c4ccccc4C(=O)N4CCC[C@H]4C(=O)O)C(=O)N23)c1 (some centres not stated) | / | / | . | / | . | .
N=c1ccn(Cc2ccc(Cl)c(Cl)c2)cc1 | 75 | 89 | . | . | . | .
O=C1c2ccccc2C(=O)N1CC1=NCCc2ccccc21 | 42 | . | . | . | . | .
CO/N=C\CC(=O)Nc1ccc(Oc2ccccc2)cc1 | . | . | . | 68 | . | .
COc1ccc(C(CC(=O)O)NC(=O)c2cccs2)cc1 (configuration not stated) | . | . | . | . | . | .
CN(C)S(=O)(=O)c1ccc(C(=O)OCCCN=C2NS(=O)(=O)c3ccccc32)cc1 | . | . | . | 45 | . | .
Brc1cccc(-c2nnc3n2CCCCC3)c1 | 96 | . | . | . | . | .
COc1ccc(C2=NN(C(=O)COc3ncnc4ccccc34)C(c3ccco3)C2)cc1 (configuration not stated) | . | . | . | . | 64 | .
O=C1C(=C2SCCCS2)CC/C1=C\c1ccc(F)cc1 | . | . | . | . | 119 | .
Cc1ccccc1C1=NC(C(F)(F)F)(C(F)(F)F)c2c(n(C)c(=O)n(C)c2=O)N1 | . | . | . | . | . | .
COCCNC(=O)c1ccc(-n2c(SCc3cc(F)ccc3F)nc3ccccc3c2=O)cc1 | . | . | . | . | . | .
Cc1ccc(OCCN2CCN(c3ncnc4sc(C)c(C)c34)CC2)cc1 | 28 | . | . | / | . | .
Cc1ccc(NCCc2ccc(C)nc2)cc1 | . | . | . | 53 | . | .
CC(=O)Nc1ccc(/C(C)=N/NC(=O)c2ccc(F)cc2)cc1 | . | . | . | . | . | .
COc1cccc(OCCCCCCN2CCOCC2)c1 | . | . | . | 50 | . | .
O=C(Cn1c(=O)c2cccn2c2cccnc21)NCCCN1CCN(c2ccc(F)cc2)CC1 | / | / | . | / | . | .
CCCNC(=O)CCn1nc(-c2ccc(Cl)cc2)c2ccccc2c1=O | . | . | . | / | 82 | .
CCOC(=O)C1CCCN(C(=O)CCc2nnc(-c3ccc(C(C)=O)s3)o2)C1 (configuration not stated) | / | / | . | / | . | .
COC(=O)c1ccccc1NC(=O)c1nc(S(=O)(=O)Cc2ccccc2)ncc1Cl | / | / | . | / | . | .
SMILES | BaF3 parental | Ba/F3 V617F tox | IEC-6 cytotox | APP 5UTR inh | aSyn UTR inh | KLF5 inhibitor
O=c1c2ccccc2nc(N/N=C/c2c(O)ccc3ccccc23)n1O | 74 | 93 | . | 57 | 82 | .
COc1ccc(C(=O)Nc2cnn(Cc3ccc(Cl)cc3)c2)cc1OC | 36 | 35 | . | . | . | .
Cc1ccc(OCC(=O)N/N=C/c2cccnc2)cc1C | / | / | . | / | . | .
Cc1ccc(NC(=O)c2ccc3c(c2)OCCO3)cc1C | / | / | . | / | 74 | .
CCOC(=O)c1ccc(NC(=O)Nc2ccc(Cl)cn2)cc1 | . | . | . | . | . | .
CCCCn1nnnc1SCC(=O)N1CCN(C(=O)c2ccco2)CC1 | . | . | . | . | . | .
Cc1ccc(-n2c(CCC(=O)O)ccc2-c2cccs2)cc1C | 55 | . | . | . | . | .
O=C(NC(=S)NNC(=O)c1cnccn1)c1ccc(F)cc1 | . | . | . | . | 70 | .

Assay outcomes: PubChem BioAssay, several laboratories
